Assay outcomes as filed in PubChem BioAssay.
HEK cytotox: Cytotoxic Profiling in HEK 293 Cell Line of Diverse Libraries Using Quantitative High-Throughput Screening | AID 1345083, 2018 | HEK 293 viability, ATP luminescence (CellTiter-Glo), 48-72 h | 6.6% of 94,000 active | Potency, µM (titrated, usually from 115 µM), for inactives: at the top dose activity change, negative = cytotoxicity, actives largely listed as inhibitors; also: nearly all actives have a fitted effect of over 60% in size
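Luminescence from cellular ATP, measured with CellTiter-Glo, indicates HEK 293 viability. Cells plated at 250 cells/well are treated with compound for 48 or 72 hr at 37 degree Celsius before reagent addition.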
NPR1 antag: Natriuretic polypeptide receptor (hNpr1) antagonism - Primary qHTS; Atrial natriuretic peptide receptor 1 (Homo sapiens), P16066; HEK293 hNpr1 GloSensor cGMP, ANP-stimulated luminescence; Potency, µM (doses to about 46.3 µM), for the others: at the highest dose activity change, negative = inhibition, hits mostly inhibitors; 1.6% of 76,000 active; AID 1347048, 2019; calls by dose curve; also: nearly all actives have a fitted effect of over 60% in size
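HEK293 cells stably expressing human Npr1 and cGMP GloSensor pGS-40F, loaded 2 h with 2% GloSensor reagent, given compound 30 min at room temperature. Luminescence read before and 20 min after 0.1 nM hNppA.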
3T3 cytotox: Cytotoxic Profiling in NIH 3T3 Cell Line of Diverse Libraries Using Quantitative High-Throughput Screening; NIH 3T3 viability, CellTiter-Glo ATP luminescence, 48-72 h; Potency, µM (top dose mostly 96.7 µM), inactives show top-dose activity change, negative = cytotoxicity, hits mostly inhibitors; 4.3% of 94,000 active; AID 1345082, 2018; also: nearly all actives have a fitted effect of over 55% in size
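Viability of NIH 3T3 cells after 48 or 72 hr compound treatment at 37 °C was assessed by CellTiter-Glo, with luminescence imaged following a 10 min room-temperature step.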
GPT2 inh: Primary qHTS assay for inhibitors of Glutamate pyruvate transaminase 2 (GPT2) | Alanine aminotransferase 2 (Homo sapiens), Q8TD30 | Recombinant GPT2, coupled pyruvate oxidase/HRP Amplex Red fluorescence | Potency, µM (highest dose often 57.7 µM), without a hit: at the highest dose activity change, negative = inhibition, hits mostly inhibitors | 0.25% of 100,000 active; also: nearly all actives have a fitted effect of over 60% in size
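Recombinant GPT2 (10ng/uL) with 250uM a-KG and 2mM L-alanine, 30 min at room temperature, in HEPES pH 7.5 buffer. Pyruvate detected by pyruvate oxidase/HRP/Amplex Red fluorescence after 30 min in the dark; AOA (50uM) as positive control.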
FLuc inh: Firefly luciferase inhibition profiling of diverse chemical library using quantitative high-throughput screening. purified P. pyralis luciferase, luminescence, biochemical. Potency, µM (doses to about 115 µM), hits mostly inhibitors. AID 1347043, 2019. 2.5% of 76,000 active; also: nearly all actives have a fitted effect of over 65% in size
Target sequence (P08659 whole entry, looked up): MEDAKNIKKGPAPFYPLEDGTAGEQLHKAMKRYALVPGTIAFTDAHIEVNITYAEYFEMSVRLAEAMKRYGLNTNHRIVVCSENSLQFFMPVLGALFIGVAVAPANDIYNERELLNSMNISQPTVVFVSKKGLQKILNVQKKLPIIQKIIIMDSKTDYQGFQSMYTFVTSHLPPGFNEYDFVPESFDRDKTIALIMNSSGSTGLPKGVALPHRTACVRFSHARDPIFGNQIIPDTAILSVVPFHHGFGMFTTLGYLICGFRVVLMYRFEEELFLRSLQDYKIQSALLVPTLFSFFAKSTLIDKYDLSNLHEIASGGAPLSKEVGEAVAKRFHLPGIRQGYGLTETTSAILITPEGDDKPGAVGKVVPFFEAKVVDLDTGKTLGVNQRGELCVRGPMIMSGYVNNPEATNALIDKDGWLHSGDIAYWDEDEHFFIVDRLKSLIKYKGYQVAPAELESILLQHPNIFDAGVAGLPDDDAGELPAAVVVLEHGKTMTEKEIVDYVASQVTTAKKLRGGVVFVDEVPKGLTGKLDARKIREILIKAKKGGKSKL
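Purified P. pyralis luciferase (10nM final) in 50mM Tris acetate pH 7.5, 10mM Mg acetate, 0.01% Tween-20, 0.05% BSA with 10uM D-luciferin and 10uM ATP. Compounds titrated qHTS. Luminescence imaged on CCD.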
* marks the source's active call; other numbers are inactive results; i = inactive; ? = inconclusive; . = no result given; ! = not confirmed by another sample; [ ] = dose if it differs, or a comment. Shown are actives, neighbours in structure and some others; about 10% of the full set was active somewhere. Unless noted, calls follow the shape of the dose curve; as a rule, active = well fitted curve in the direction sought with a large enough effect; inconclusive = small, poorly fitted or top-dose-only effect, or another doubt; inactive = no such curve, though single readings can be large; an effect the other way counts as inactive or inconclusive. % is scaled to controls: 0 for no effect and ±100 for the full control effect; potency is read from the fitted curve at half-maximal effect.

SMILES	HEK cytotox	NPR1 antag	3T3 cytotox	GPT2 inh	FLuc inh
Cc1ccc(/C=N/n2c(-c3ccccc3)csc2=S)cc1	.	.	.	2%	.
COC(=O)CN1C(=O)[C@@H]2C[C@@H](O)CN2C2(CN(Cc3ccncc3)C2)C1=O	-4%[172 µM]	1%[70.6 µM]	-2%[174 µM]	-10%[88.5 µM]	i
CCCCc1ccc(NC(=O)CN2C(=O)NC(c3ccccc3OCC)C3=C2COC3=O)cc1 (centres undefined)	32µM*	-2%	32µM*	i	i
CN(Cc1ccccc1)C(=O)Cc1ccc(N(Cc2cccc(F)c2)C(=O)c2ccco2)cc1	?	-20%	35µM*	1%	i
O=C(NCC1CC1)c1ccc2nc(-c3ccccn3)oc2c1	112µM*	.	?	i	.
OCc1ccc(CN2C[C@H](O)C[C@H]2c2nc(-c3ccc(F)cc3)no2)o1	1%[172 µM]	5%[70.6 µM]	i	i	45µM*
O=C(NCc1ccc(F)cc1)C1CCCN(Cc2cccc(-c3ccc(F)cc3F)c2)C1 (centres undefined)	?	.	45µM*	2%	.
O=C(Cc1c[nH]c2ncc(-c3ccncc3)cc12)NCc1cccnc1	?	3%[70.6 µM]	79µM*	3%[88.5 µM]	i
Cc1nnc(-c2cc(-c3cccc(F)c3)ccn2)n1CCN1CCOCC1	?	-1%[70.6 µM]	22µM*	2%[88.5 µM]	i
Cc1nnc([C@@H]2CC(F)(F)CN2C(=O)c2cccc3[nH]ccc23)o1	i	-2%	-19%	i	i
Cn1nc(C2CCCC2)cc1NC(=O)c1cccc(Cl)c1	?	.	?	i	.
CCc1cccc2c(C(CC(=O)NCCC(C)C)c3cccc(OC)c3OC)c[nH]c12 (centres undefined)	45µM*	-1%	?	?	i
c1ccc(-c2ccc(CNCc3cccs3)o2)cc1	?	-25%	-22%	-18%	35µM*
CN1CCN(c2ccc(C(=O)Nc3n[nH]c4ccc(Cc5cc(F)cc(F)c5)cc34)c(NC3CCOCC3)c2)CC1	.	.	.	i	.
O=C(c1ccccc1)N1C[C@H]2OC(=O)N(CCCN3CCOCC3)[C@H]2C1	i	7%	i	-19%	i
O=C(NCC(F)F)c1cc(-c2cccc(C(F)(F)F)c2)c2cccn2n1	35µM*	.	?	-16%	.
O=C(Nc1nccs1)[C@@H]1C[C@@H](c2ccc(F)cc2)N(Cc2ccccc2)C1	40µM*	?	?	2%[88.5 µM]	i
COc1ccc(-c2ccc(C(=O)N3CCCC3)cc2)nn1	25µM*	.	18µM*	.	.
O=C(CN1CCCC1)N[C@H]1CC[C@H](Nc2nccc(-c3cccnc3)n2)C1	45µM*	2%	?	4%	i
CCN1CCC2(CCC1=O)CN(Cc1ccc(C)c3ccccc13)CCN2C (centres undefined)	79µM*	5%	-11%	-5%[11.5 µM]	i
CC(C)C[C@@H]1N[C@H](C(=O)N2CCOCC2)Cc2cn(Cc3nccn3C)c3cccc1c23	-19%[172 µM]	4%[70.6 µM]	-30%[174 µM]	2%[88.5 µM]	i
CC(C)c1ccc(-n2cc(CN3CCCC4(C3)CN(C)C(=O)O4)cn2)cc1 (centres undefined)	?	-24%	?	3%	?
COCC(=O)N1CCc2cn(CC(C)C)c3cccc(c23)C1	79µM*	-11%	?	i	i
CCC(=O)N1CCc2c(C(=O)Nc3ccc(OC)cc3OC)cccc21	1%	-11%	-23%	i	i
CC(C)N1C(=O)C2(CCCCC2)C1C(=O)NCCCN1CCCc2ccccc21 (centres undefined)	79µM*	4%	?	i	i
SMILES	HEK cytotox	NPR1 antag	3T3 cytotox	GPT2 inh	FLuc inh
CS(=O)(=O)N(Cc1cccnc1)C1CN(C(=O)c2ccc3cc[nH]c3c2)C1	-2%	-2%	-2%	i	i
CCC1Oc2ccc(NC(=O)c3ccccc3F)cc2CN(CCc2ccc(OC)c(OC)c2)C1=O (centres undefined)	?	-1%	40µM*	i	i
O=C(NC1CCCCC1)N[C@H]1[C@H](O)[C@@H](N2CCC(Cc3ccccc3)CC2)[C@@H]2OC[C@H]1O2	?	3%	?	i	i
CC(C)c1noc(CC2CCN(C(=O)Cc3ccsc3)CC2)n1	-43%	?	-27%	i	i
CC(C)NC(=O)C1CCCN(Cc2cccc(-c3ccc(F)cc3F)c2)C1 (centres undefined)	35µM*	.	?	i	.
CCCN(CC1CCOC1)S(=O)(=O)c1ccccc1C(F)(F)F (centres undefined)	1%	2%	2%	-13%	i
CC(Cc1ccncc1)Nc1nccc(-c2cnn(-c3ccccc3F)c2)n1 (centres undefined)	35µM*	-15%	?	-7%	?
O=C(c1cc(C2CC2)[nH]n1)N1CCOC(Cc2cccc(C(F)(F)F)c2)C1 (centres undefined)	?	-5%	?	-13%	i
O=C(N[C@H]1CO[C@H]2[C@@H]1OC[C@@H]2Nc1nccc(-c2cccs2)n1)C1CCCCC1	?	?	?	3%[88.5 µM]	i
O=C1Nc2ccccc2CC12CN([S+](=O)([O-])c1cccc(C(F)(F)F)c1)C2	-20%	.	-13%	i	.
Cc1ccc(C)c(C(=O)N2CCC(N3C(=O)CCC3C(=O)NCc3ccccc3)CC2)c1 (centres undefined)	-5%	.	-5%	3%	.
O=C1Cc2c(-c3ccc(N4CCOCC4)cc3)n[nH]c2CN1CCc1ccncc1	-18%[172 µM]	-10%[70.6 µM]	79µM*	i	?
CCCN(CC1CCOC1)S(=O)(=O)c1ccc(F)c(F)c1 (centres undefined)	3%	4%	i	1%	i
Cc1ccc(-c2ncc(C(=O)Nc3ccccc3Cl)c(-c3ccncc3)n2)cc1	10%	-1%	-3%	i	i
CCc1ccc(N2CC(c3noc(-c4ccc(OC)nc4OC)n3)CC2=O)cc1 (centres undefined)	45µM*	-20%	?	0%	i
CN(CC1CCOCC1)C(=O)Nc1cccc(C(F)(F)F)c1	2%	5%	i	-13%	i
O=C(NCCCc1ncc[nH]1)c1ccc(OC2CCN(C(=O)C3CC3)CC2)cc1	?	2%	i	-7%[11.5 µM]	i
O=C(Cc1c[nH]c2ncc(-c3ccccc3)cc12)NCc1cnccn1	0%[172 µM]	-3%[70.6 µM]	?	i	i
CNCC[C@H](Oc1cccc2ccccc12)c1cccs1	.	.	.	9.7µM*!	.
COc1cccc(-c2ccc(CN3CCCC(NC(=O)c4ccncc4)C3)cc2)c1 (centres undefined)	22µM*	.	?	3%	.
